Reference: PubChem BioAssay (NCI)
Compounds without any hit were thinned out: in the full panel of roughly 83,000, 20% have a hit.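 48-hour exposure, single concentration, 96-well plates; percent growth endpoint where 0 means no net growth. Active: below 10.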 Values without a mark were called inactive. Calls of active or inactive are those of the source.

Assays:
Assay in all cases: NCI-60 one-dose screen, 48 h (100 = growth as untreated, 0 = no growth, -100 = all killed)
Details in all cases: 10 µM unless noted
HCT-15 colon = test system: HCT-15 colon
HT29 colon = test system: HT29 colon
SNB-75 CNS = test system: SNB-75 CNS
U251 CNS = test system: U251 CNS
PC-3 prostate = test system: PC-3 prostate
SK-MEL-5 melanoma = test system: SK-MEL-5 melanoma
UACC-62 melanoma = test system: UACC-62 melanoma
LOX IMVI melanoma = test system: LOX IMVI melanoma
SK-MEL-28 melanoma = test system: SK-MEL-28 melanoma
SK-MEL-2 melanoma = test system: SK-MEL-2 melanoma
EKVX NSCLC = test system: EKVX NSCLC
UO-31 renal = test system: UO-31 renal
TK-10 renal = test system: TK-10 renal
ACHN renal = test system: ACHN renal
CAKI-1 renal = test system: CAKI-1 renal
A498 renal = test system: A498 renal
CCRF-CEM leukemia = test system: CCRF-CEM leukemia
MOLT-4 leukemia = test system: MOLT-4 leukemia
SN12C renal = test system: SN12C renal
SNB-19 CNS = test system: SNB-19 CNS

| Compound | growth (HCT-15 colon) | growth (HT29 colon) | growth (SNB-75 CNS) | growth (U251 CNS) | growth (PC-3 prostate) | growth (SK-MEL-5 melanoma) | growth (UACC-62 melanoma) | growth (LOX IMVI melanoma) | growth (SK-MEL-28 melanoma) | growth (SK-MEL-2 melanoma) | growth (EKVX NSCLC) | growth (UO-31 renal) | growth (TK-10 renal) | growth (ACHN renal) | growth (CAKI-1 renal) | growth (A498 renal) | growth (CCRF-CEM leukemia) | growth (MOLT-4 leukemia) | growth (SN12C renal) | growth (SNB-19 CNS) |
| --- | --- | --- | --- | --- | --- | --- | --- | --- | --- | --- | --- | --- | --- | --- | --- | --- | --- | --- | --- | --- |
| COc1nc2c(cc1S(=O)(=O)c1ccccc1)CCc1c-2cnn1-c1ccc(Cl)cc1 | 93.8% | 89.3% | 92.3% | 92.1% | 88.2% | 94.8% | 88.7% | 96.2% | 88.8% | 97.2% | 90.4% | 99.3% | 110% | 102% | 90.8% | 82.4% | 84.2% | 86.3% | – | – |
| O=C(Cc1ccccc1)c1ccc(Cl)cc1 | 97.1% | 115% | 95.9% | 99.5% | 116% | 103% | 93.2% | 102% | 114% | 99% | 87.4% | 111% | 99.5% | 103% | – | 90.9% | 99.1% | 84.2% | 89% | – |
| CCN(CC)c1ccc(CNc2cc(C)nc3ccc(OC)cc23)cc1 | 79.1% | 9.05% (active) | 65.8% | 25% | 28.5% | 39% | – | 24.7% | 96.6% | 79.2% | 25.7% | 3.78% (active) | 71.1% | 78.1% | 21.6% | 17% | 23.3% | 4.46% (active) | – | – |
| CCCCN(CCCC)CCC(C)(O)c1cc2ccccc2c2ccccc12 (stereo unspecified) | 82.2% | 39.7% | 106% | 86.3% | 47.5% | 102% | – | 45.7% | 121% | 122% | 103% | 50.9% | 104% | 96.9% | 87.9% | 83.1% | 42.4% | 37.5% | – | – |
| C=C(CN1CCN(c2cccc(C(F)(F)F)n2)CC1)c1ccc(C(=O)Nc2ccccc2N)cc1 | 12.9% | -23.3% (active) | 7.18% (active) | 23.1% | 22.6% | -62.2% (active) | 26.9% | 8.1% (active) | – | -9.9% (active) | 47.2% | 12% | 41.6% | 34% | 14.3% | 35.6% | -32.1% (active) | -14.5% (active) | 15.5% | – |
| COc1nc2c(cc1S(=O)(=O)c1ccccc1)CCc1c-2cnn1Cc1ccccc1 | 43.1% | 13.9% | 72.1% | 48.1% | 38.3% | 34.7% | 52% | 65.9% | 92.3% | 74.3% | 36.1% | 39.4% | 61% | 71.7% | – | 17.6% | 68.7% | 44.9% | – | – |
| CC(=O)Nc1ccc2c(c1)c(NC(C)=O)nn2C(=O)Nc1ccc(Cc2ccccc2)cc1 | 78.8% | 89.1% | 106% | 69.5% | 63.5% | 109% | 20% | 53.6% | 141% | 12.9% | 71.3% | 68.2% | 85% | 65.8% | – | 90.6% | 89.8% | 93.6% | 82.9% | – |
| COc1ccc(S(=O)(=O)NCCCNc2cc(-c3c(-c4cccc(OC)c4)nc4sccn34)ccn2)cc1 | 35.7% | 35% | – | 59.4% | 26.9% | -10.9% (active) | 20.4% | 46.6% | 65.5% | 53.3% | 48.4% | 18% | 73.4% | 33.2% | 32% | 36.7% | 26.5% | 19.2% | 36% | 62.7% |
| COc1cc(NCCCCCN=C(N)NC(N)=NC(C)C)c2ncccc2c1 | 110% | 54.2% | – | 20.5% | 32.8% | 5.87% (active) | 36.8% | 9.91% (active) | 60.1% | 20.1% | 42.2% | 76.7% | 66.7% | 105% | 100% | 110% | 25.3% | 27.9% | 25.9% | 33.2% |
| O=C1/C(=C/c2ccc(F)cc2)CN(C(=O)CCN2CCC(=NO)CC2)C/C1=C\c1ccc(F)cc1 | -58% (active) | -76.2% (active) | – | -65.1% (active) | -23.9% (active) | -89.6% (active) | -67.2% (active) | -89.6% (active) | -59.1% (active) | -14% (active) | -21.4% (active) | -100% (active) | -5.74% (active) | -66.3% (active) | -46.4% (active) | 24.9% | -18.3% (active) | 0.0352% (active) | -35.4% (active) | -37.9% (active) |
| Cc1cc(N/N=C/c2nc(-c3ccc(Cl)cc3)oc2C)c2cc(Cl)ccc2n1 | -52.6% (active) | -51.2% (active) | – | -54.5% (active) | 67% | 95.1% | 29.7% | -66.7% (active) | 10.3% | 104% | 92% | 21.2% | 30.5% | 63.4% | 90.2% | 86.9% | -24.3% (active) | -20.7% (active) | -5.24% (active) | 29.3% |
| CCC(=O)Oc1ccc(/C(=C(\C)c2ccccc2)c2ccc(OCCN(CC)CC)cc2)cc1 | 54.3% | 7.83% (active) | – | 71.6% | 66.7% | 74.8% | 93.4% | 87.8% | 80.3% | 108% | 103% | 63.3% | 87.4% | 94.8% | 100% | 99.9% | 77.8% | 66.4% | 84.5% | 87.8% |
| O=C(CN1CCN(c2cc3c(cc2F)c(=O)c(C(=O)N/N=C/c2ccccc2)cn3C2CC2)CC1)N/N=C\c1ccccc1 | 53.9% | 73.4% | – | 83.7% | 50% | 83% | 71.4% | 72.6% | 88.9% | 86.1% | 66.6% | 53.3% | 89.1% | 72% | 78.1% | 78.7% | 60.9% | 42.7% | 65.7% | 74% |
| COc1cc(C#N)cc(OC)c1OCCN(CCOc1c(OC)cc(C#N)cc1OC)S(=O)(=O)c1ccc(C)cc1 | 108% | 111% | 92.7% | – | – | 61.8% | 96.8% | 93.1% | 118% | 75% | 108% | 45.5% | 140% | 97.5% | 109% | 107% | 103% | 97.6% | 111% | – |
| Cn1c2c(Cl)c(Cl)ccc2c2ccn3c(=O)c4ccccc4nc3c21 | 102% | 105% | 91.6% | – | 101% | 95.2% | 90.6% | 104% | 117% | 107% | 80.8% | 70.1% | 162% | 93% | 89.1% | 120% | 80.8% | 94.7% | 104% | – |
| CCN(CC)CC(O)CNc1c2ccc([N+](=O)[O-])cc2nc2cc(OC)c(OC)cc12 (stereo unspecified) | 11.9% | -48.7% (active) | -94.6% (active) | – | -53.4% (active) | -78.3% (active) | -77.6% (active) | -40.2% (active) | -11.9% (active) | -48.7% (active) | -27.4% (active) | 4.89% (active) | 2.27% (active) | 11.1% | – | -52.9% (active) | 9.53% (active) | -9.91% (active) | -34.1% (active) | – |
| Cc1ccc2c(c1)C(=O)/C(=C/c1ccc(OCC(=O)c3ccccc3)cc1)O2 | 75.3% | 101% | 109% | 99.1% | – | 86.9% | 63.8% | 102% | 112% | 77.8% | 90.2% | 85.5% | 127% | 100% | – | 98.3% | 151% | 33.2% | 98.6% | – |
